Laboratory results from PubChem BioAssay (NCATS).
Activity calls are given as the source filed them. The call rests on the fitted dose curve.

Assay: qHTS drug screen for cell cycle checkpoint inhibitors in PARPi-resistant BRCA-mutant ovarian cancer cell lines. (AID 1963452)
Settings: PEO1/OlaR viability, CellTiter-Glo luminescence, 96 h, stronger effect = lower value
Procedure, shortened: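 PEO1, PEO4 and PEO1/OlaR ovarian cancer cells, 600 per well, exposed 96 h at 37C to a dilution series. Viability read by CellTiter-Glo luminescence, normalized to DMSO and empty wells; activity summarized as Z-AUC.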

[1] = measured here: PEO1 parental Z-AUC

**Q.** What does the source list for `Cc1ccc(C(C)(O)c2nc3ccccc3s2)c(C)c1` (stereo unspecified)?
**A.** Z-AUC: 0.398 (inactive); Z-AUC [1]: 0.537; Z-AUC (measured here: PEO4 Z-AUC): 0.368

**Q.** With `COc1cccc([C@@H](C)NCCCc2ccccc2Cl)c1` as the compound, how does the Z-AUC read?
**A.** 0.861 (inactive)

**Q.** And the Z-AUC [1]?
**A.** 1.12

**Q.** What about the Z-AUC (measured here: PEO4 Z-AUC) of the same compound?
**A.** 0.597

**Q.** Which Z-AUC does the source give for `NC(=O)c1ccc2nc(-c3ccc(Oc4ccc(Cl)cc4)cc3)[nH]c2c1` here?
**A.** -1.56 (inactive)

**Q.** What about the Z-AUC [1] of the same compound?
**A.** -1.26

**Q.** What about the Z-AUC (measured here: PEO4 Z-AUC) of the same compound?
**A.** -1.18

**Q.** For `CCCCCCCCCCCC1=C(O)C(=O)C=C(O)C1=O`, which Z-AUC is on record?
**A.** 1.62 (inactive)

**Q.** What about the Z-AUC [1] of the same compound?
**A.** 1.09

**Q.** And the Z-AUC (measured here: PEO4 Z-AUC)?
**A.** 1.19

**Q.** For `O=C(Nc1cccc(Br)c1)c1cccc(S(=O)(=O)N2CCCCCC2)c1`, which Z-AUC is on record?
**A.** -0.479 (inactive)

**Q.** What about the Z-AUC [1] of the same compound?
**A.** 0.243

**Q.** And the Z-AUC (measured here: PEO4 Z-AUC)?
**A.** -0.0385

**Q.** Which results are given for `CN(C)Cc1ccc(-c2nc3cccc4c3n2CCNC4=O)cc1`?
**A.** Z-AUC: 0.426 (inactive); Z-AUC [1]: 0.483; Z-AUC (measured here: PEO4 Z-AUC): 0.475

**Q.** With `CC(C)C[C@H](CC(=O)O)C(=O)N[C@@H](Cc1c[nH]c2ccccc12)C(=O)N[C@@H](C)c1ccccc1` as the compound, how does the Z-AUC read?
**A.** 1.58 (inactive)

**Q.** What about the Z-AUC [1] of the same compound?
**A.** 1.54

**Q.** What about the Z-AUC (measured here: PEO4 Z-AUC) of the same compound?
**A.** 1.63

**Q.** With `COCCOc1nc(-c2ccc(Cl)c(Cl)c2)n(-c2ccc(NC(=O)CCl)cc2)n1` as the compound, how does the Z-AUC read?
**A.** -0.18 (inactive)

**Q.** And the Z-AUC [1]?
**A.** 0.0816

**Q.** And the Z-AUC (measured here: PEO4 Z-AUC)?
**A.** -0.069

**Q.** Which results are given for `Cc1ccc(F)c(NC(=O)Nc2ccc(-c3cccc4[nH]nc(N)c34)cc2)c1`?
**A.** Z-AUC: 1.25 (inactive); Z-AUC [1]: 1.09; Z-AUC (measured here: PEO4 Z-AUC): 1.16

**Q.** With `O=c1cc(N2CCOCC2)oc2c(-c3cccc4c3sc3ccccc34)cccc12` as the compound, how does the Z-AUC read?
**A.** 0.27 (inactive)

**Q.** And the Z-AUC [1]?
**A.** 0.135

**Q.** What about the Z-AUC (measured here: PEO4 Z-AUC) of the same compound?
**A.** 0.0636

**Q.** Which results are given for `CC1(C)CCC2=C(O1)c1ccccc1C(=O)C2=O`?
**A.** Z-AUC: 0.0983 (inactive); Z-AUC [1]: -0.291; Z-AUC (measured here: PEO4 Z-AUC): 0.134

**Q.** For `Oc1ccc(C2=Cc3ccc(O)cc3OC2)cc1`, which Z-AUC is on record?
**A.** -0.664 (inactive)

**Q.** And the Z-AUC [1]?
**A.** -0.782

**Q.** And the Z-AUC (measured here: PEO4 Z-AUC)?
**A.** -0.812
